BAZ2B block: qHTS Assay for Inhibitors of BAZ2B; Bromodomain adjacent to zinc finger domain protein 2B (Homo sapiens), Q9UIF8; AlphaScreen BAZ2B-H3K14Ac peptide displacement; Potency, µM (doses to about 114 µM), for the others: top-dose activity change, negative = inhibition, actives largely listed as inhibitors; 4.4% of 360,000 active; further: on the % scale 0 is the no-effect control and ±100 the full control effect; nearly all actives have a fitted effect of over 60% in size
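BAZ2B (50 nM) with biotin-H3(5-23)K14Ac peptide (50 nM) in PBS pH 7.4, 0.01% Tween-20, preformed 30 min, then compound 30 min at room temperature; top concentration 110uM. AlphaScreen streptavidin donor/nickel chelate acceptor beads (10 ug/mL final), 20 min dark, signal read.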
HP1b chromo inh: HTS for Inhibitors of HP1-beta Chromodomain Interactions with Methylated Histone Tails; 0.56% of 390,000 active; AID 540317, 2011; Potency, µM (series often up to 114 µM), inactives show at the highest dose activity change, negative = inhibition, usual class: inhibitors; AlphaScreen HP1-beta / biotin-H3K9me3 peptide binding; Chromobox protein homolog 1 (Homo sapiens), P83916; further: nearly all actives have a fitted effect of over 70% in size
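AlphaScreen: HP1-beta (50 nM) preformed 30 min with biotin-H3(1-18)K9me3 peptide (50 nM) in PBS pH 7.4, 0.01% Tween-20. Compound added for 30 min at RT, then streptavidin donor/nickel chelate acceptor beads (10 ug/mL) for 30 min.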
L3MBTL1 inh: qHTS Assay for the Inhibitors of L3MBTL1 | Potency, µM (highest dose often 57.1 µM), for inactives: at the top dose activity, negative = inhibition, most hits filed as inhibitors | Lethal(3)malignant brain tumor-like protein 1 (Homo sapiens), Q9Y468 | AID 485360, 2010 | AlphaScreen L3MBTL1–H3K9me1 peptide binding | 0.66% of 230,000 active; further: on the % scale 0 is the no-effect control and ±100 the full control effect; nearly all actives have a fitted effect of over 60% in size
Target sequence (Q9Y468 whole entry, looked up): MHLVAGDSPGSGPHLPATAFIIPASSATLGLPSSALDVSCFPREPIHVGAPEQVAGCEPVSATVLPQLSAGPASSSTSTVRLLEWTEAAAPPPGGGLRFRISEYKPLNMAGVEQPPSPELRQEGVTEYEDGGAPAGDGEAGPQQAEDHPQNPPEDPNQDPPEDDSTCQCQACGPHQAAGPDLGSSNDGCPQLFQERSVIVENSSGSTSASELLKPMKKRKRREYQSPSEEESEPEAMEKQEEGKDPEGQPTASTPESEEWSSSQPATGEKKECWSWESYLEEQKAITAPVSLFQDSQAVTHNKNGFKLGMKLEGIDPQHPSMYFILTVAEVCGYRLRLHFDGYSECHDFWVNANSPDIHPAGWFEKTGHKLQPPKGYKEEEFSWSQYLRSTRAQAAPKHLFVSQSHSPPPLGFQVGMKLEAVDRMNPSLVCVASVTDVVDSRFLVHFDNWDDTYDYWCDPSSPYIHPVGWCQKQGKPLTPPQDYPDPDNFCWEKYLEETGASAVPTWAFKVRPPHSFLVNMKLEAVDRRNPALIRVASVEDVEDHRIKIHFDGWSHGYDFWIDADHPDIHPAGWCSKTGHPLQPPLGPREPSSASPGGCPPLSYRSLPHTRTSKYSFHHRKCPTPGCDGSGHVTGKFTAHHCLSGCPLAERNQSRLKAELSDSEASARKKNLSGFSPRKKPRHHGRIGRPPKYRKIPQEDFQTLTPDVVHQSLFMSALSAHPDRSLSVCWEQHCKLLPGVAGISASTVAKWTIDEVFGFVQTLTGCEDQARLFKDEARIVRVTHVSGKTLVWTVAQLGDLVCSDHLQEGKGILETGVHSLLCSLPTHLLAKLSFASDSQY
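Displacement of a biotinylated histone H3(1-15) peptide monomethylated at Lys9 (75 nM) from L3MBTL1 (50 nM) was measured by AlphaScreen after a 30 min room-temperature compound incubation; cefsulodin titration served as intraplate control.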
G9a block: qHTS Assay for Inhibitors of Histone Lysine Methyltransferase G9a; Histone-lysine N-methyltransferase EHMT2 (Homo sapiens), Q96KQ7; G9a H3K9 monomethylation, AlphaScreen, 2 h; Potency, µM (highest dose often 102 µM), without a hit: top-dose activity, negative = inhibition, most hits filed as inhibitors; 8.8% of 350,000 active; further: on the % scale 0 is the no-effect control and ±100 the full control effect; nearly all actives have a fitted effect of over 75% in size
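G9a (20 nM) was preincubated 15 min with compound, then reacted 2 h at room temperature with 500 nM biotin-H3K9 peptide and 20 µM SAM. Monomethyl-H3K9 detected by AlphaScreen using anti-H3K9me1 antibody.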
JMJD2A Tudor inh: qHTS Assay for Inhibitors of JMJD2A-Tudor Domain; Lysine-specific demethylase 4A (Homo sapiens), O75164; AlphaScreen JMJD2A-Tudor / H3K4me3 peptide binding; Potency, µM (highest dose often 114 µM), inactives show at the highest dose activity change, negative = inhibition, hits mostly inhibitors; 4.4% of 390,000 active; further: on the % scale 0 is the no-effect control and ±100 the full control effect; nearly all actives have a fitted effect of over 50% in size
Sfp PPTase inh: qHTS Assay for Inhibitors of Bacillus subtilis Sfp phosphopantetheinyl transferase (PPTase). Biochemical Sfp PPTase activity, qHTS. Potency, µM, without a hit: largest response in the series, negative = inhibition, usual class: inhibitors. 3.5% of 310,000 active. 4'-phosphopantetheinyl transferase ffp (Bacillus subtilis), Q9F4F7;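 further: the enzyme is Sfp with the accession as filed and its product quenches rhodamine fluorescence; 0% = enzyme reaction without inhibitor and -100% = no enzyme wells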
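Compounds were incubated with enzyme (final 15 nM) for 15 min at room temperature before substrate addition started the reaction. Fluorescence at 525 nm excitation, 598 nm emission was recorded immediately and after 30 minutes.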
Starred values were filed as active, the others as inactive; ? = inconclusive; . = no result shown; [ ] = another dose, or the depositor's remark. Rows were chosen to be rich in hits. Some 12% of all compounds tested hit in one or more screens of this group. The call rests on the fitted dose curve; in most records, active means well fitted curve in the direction sought with a large enough effect; inconclusive means small, poorly fitted or top-dose-only effect, or another doubt; inactive means no such curve, though single readings can be large; an effect the other way counts as inactive or inconclusive. Potency means the concentration at half of the fitted maximal effect.

SMILES	BAZ2B block	HP1b chromo inh	L3MBTL1 inh	G9a block	JMJD2A Tudor inh	Sfp PPTase inh
O=[N+]([O-])c1ccc2nc(SCc3cn4cccnc4n3)[nH]c2c1	-1%	49%	.	?	9%	-21%
c1ccc(-c2cncnc2)nc1	13%	38%	-2%	4%[0.501 µM]	-11%	.
CCNc1nc(NCC)nc(N/N=C/c2ccc([N+](=O)[O-])o2)n1	?	11%	.	1.8µM*	-27%	-11%
CS(=O)(=O)N1CCC2(CC1)CN(C(=O)Nc1ccccc1)C2	.	.	.	6%[12.7 µM]	.	14%
O=C1/C(=C/c2ccc(F)cc2)SC(=S)N1Nc1ncc(C(F)(F)F)cc1Cl	-4%	-5%	.	45µM*	63µM*	50µM*
COc1ccc(N2CC(C(=O)Nc3nnc(SCC(=O)N4CCOCC4)s3)CC2=O)cc1 (stereo not drawn)	-23%	5%	.	35µM*	-26%	50µM*
CC(C)=CCOc1ccc(/C=C/C(=O)c2ccc(OCC=C(C)C)cc2OCC(=O)O)cc1	.	.	.	-2%[59 µM]	.	?
COc1ccc(/C=N/n2c(-c3n[nH]c4c3CCC4)n[nH]c2=S)c(OC)c1OC	-10%	?	0%	1.3µM*	4.5µM*	-20%
CSc1ccc(CCNC(=O)C(C)n2nc(C)c3sc4ccccc4c3c2=O)cc1 (stereo not drawn)	?	14%	.	?	-23%	.
COc1cccc(CNc2ccc(F)c([N+](=O)[O-])c2)c1O	-35%	-17%	-13%	50µM*	?	12%
Cc1ccc(OCC(=O)Nc2ccc(N3CCN(S(C)(=O)=O)CC3)cc2)c(C)c1	-33%	36%	-14%	14%	-9%	17%
O=c1[nH]c2ccc(NC(=S)Nc3ccc(Cl)cc3)cc2[nH]1	8%	-10%	.	-2%[59 µM]	-17%	3%
O=S(=O)(c1ccc2nc(Nc3ccc(Br)cc3F)ccc2c1)N1CCCCC1	9%	48%	.	0%[59 µM]	-4%	.
COc1cccc(C(=O)NCC(c2ccc3c(c2)OCO3)N2CCOCC2)c1 (stereo not drawn)	7%	56%[57 µM]	.	3%[59 µM]	1%	.
C/C(=N\NC(=S)NCc1ccccc1)c1ccc2ccccc2c1	?	-11%	-9%	1%[59 µM]	-38%	-14%
Fc1ccc(C(Nc2ccccc2Cl)c2nnc(-c3ccccc3Cl)o2)cc1 (stereo not drawn)	43%	92%	.	94%[59 µM]	50%	.
CSc1cccc(NC(=O)C2CCCN(C(=O)c3cnn(-c4ccc(F)cc4)c3-n3cccc3)C2)c1 (stereo not drawn)	-14%	-20%	.	-36%[59 µM]	-26%	.
O=C(CSc1nnc(CNC(=O)c2ccccc2)o1)c1ccccc1	-2%	16%	.	18%	-5%	11%
CCCSc1ncc(Cl)c(C(=O)Nc2c(C(=O)c3ccc(C)cc3)oc3ccccc23)n1	1%	-12%	.	5%[59 µM]	-10%	.
COc1ccc(-c2nnc(SCc3cccc(Cl)c3)o2)cc1	319%	205%	.	315%[59 µM]	59%	.
COC(=O)c1cc2oc(C)cc2n1CC(=O)Nc1ccc(OC)c(OC)c1	?	8%	.	-46%[59 µM]	-20%	.
O=C(O)c1cccnc1SC1CC(=O)N(c2ccccc2)C1=O (stereo not drawn)	-27%	68%	.	56µM*	-16%	15%
O=C(CSc1nnc(NC2CCCCC2)s1)N1CCOCC1	2%	44%	5%	?	3%	.
Cc1cc2cc(CNC(=O)Nc3ccccc3)ccc2n1C	4%	?	2%	32µM*	?	11%
Cc1ccccc1OCC(=O)N/N=C/c1cccn1C	45µM*	-18%	-7%	?	8%[11.4 µM]	14%
SMILES	BAZ2B block	HP1b chromo inh	L3MBTL1 inh	G9a block	JMJD2A Tudor inh	Sfp PPTase inh
Cc1c(CN(C)C)c2c(n1Cc1ccccc1)C(=O)c1ccccc1-2	50µM*	?	.	?	50µM*	-2%
Cn1cccc1C(=O)N1CCC2(CCN(C(=O)Nc3cccc(C#N)c3)CC2)CC1	.	.	.	4%[12.7 µM]	.	14%
CCC(Oc1ccccc1)C(=O)Nc1ccc2oc(-c3ccc(OC)cc3)nc2c1 (stereo not drawn)	-3%	78%	.	21%[59 µM]	-3%	.
CCN(CC)c1ccc(NC(=O)CN2CCN(CC(=O)Nc3ccc(OC)cc3)CC2)cc1	-26%	12%	.	11µM*	-21%	1%
CC(C)Oc1ccc(/C(O)=C2/C(=O)C(=O)N(CCCn3ccnc3)C2c2cccnc2)cc1 (stereo not drawn)	13%	18%	17%	40µM*	-8%	7%
NS(=O)(=O)c1ccc(NC(=S)NC2CCCCCC2)cc1	-2%	-21%	-5%	?	-29%	25µM*
CC(NC(=O)/C=C/c1ccco1)c1nc2ccccc2n1Cc1ccccc1F (stereo not drawn)	-38%	3%	-2%	?	-24%	?
CCCN(CCC)c1nn2c(=O)c(C(=O)NCc3cccc(OC)c3)cnc2s1	-4%	10%	.	20%[59 µM]	-4%	.
COc1ccc(-n2nnc3c(SCC(=O)Nc4ccc5c(c4)OCCO5)ncnc32)cc1	-3%	.	-5%	4%	.	13µM*
COc1ccccc1CNC(=O)CC(C)C	2%	?	4%	-3%[59 µM]	28µM*	-3%
NS(=O)(=O)c1ccc(NC(=S)NC2CCCC2)cc1	-5%	29%	3%	8.9µM*	6%	10µM*
COC(=O)/C=C/c1cc(O)ccc1O	.	.	.	2.8µM*	.	50µM*
CCOc1ccccc1OCc1nn2c(COc3ccccc3)nnc2s1	-21%	?	0%	?	?	18µM*
CC1CN(c2c3c(nc4ncnn24)CCCC3)CC(C)O1 (stereo not drawn)	2%	37%	-6%[11.4 µM]	3.2µM*	-10%	9%
CC/C(=N\NC(C)=O)c1ccc(OC(F)F)cc1	-4%	.	8%	5%	.	25%
Cc1c(Cl)cn2c(=O)cc(CN3CCN(c4ccccc4)CC3)nc2c1Cl	-14%	29%	.	40µM*	-11%[11.4 µM]	-25%
C#CCOCCOCCOCCNc1nc(N2CCN(C(=O)[C@H](CCCCN)n3cc(C(N)CC(C)C)nn3)CC2)nc(N2CCN(C(=O)[C@H](CCC(=O)O)n3cc(C(N)[C@H](C)CC)nn3)CC2)n1 (stereo partly drawn)	50µM*	49%	?	-136%[59 µM]	50µM*	5%
Nc1ccc(-c2ncc(-c3ccccc3)o2)cc1	28µM*	-15%	.	?	?	-12%
Cc1cccc(-n2c(-c3csc4ccccc34)n[nH]c2=S)c1	?	?	-2%	1.3µM*	?	?
COc1ccccc1CN1CCN(Cc2nc(-c3ccc(C)cc3)oc2C)CC1	-33%	17%	-2%	21%	?	7%
Cc1ccc(S(=O)(=O)N2CCC(C(=O)OCC(=O)NCc3ccco3)CC2)cc1C	-12%	-9%	-8%	-18%[59 µM]	-15%	.
COc1ccc(S(=O)(=O)N(CCC(N)=O)Cc2ccco2)cc1OC	-1%	9%	15%	.	?	6%
